Inconclusive results are not listed. Activity calls are given as the source filed them. The call rests on the fitted dose curve; in most records, active means well fitted inhibition curve with a large enough effect; inconclusive means small, poorly fitted or top-dose-only effect; inactive means flat fitted curve, though single readings scatter. Where a SMILES comes first, the peptide text is derived from it. Bridges are numbered along the chain shown (N, C = ends). [ ]: non-standard residue; d: D form. hArg = N=C(N)NCCCC[C@H](N)C(=O)O; Mpa = O=C(O)CCS
Key:
Experiment in all cases: qHTS profiling for inhibitors of Plasmodium falciparum proliferation (AID 504749); further: nearly all actives have a fitted effect of over 60% in size
Settings in all cases: P. falciparum in erythrocytes, SYBR Green DNA, 72 h; series mostly up to 28.7 µM
[1] = test system: ATS95
Outline: (§1)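 Quantitative HTS: compounds pinned into medium, infected erythrocytes added (0.3% parasitemia, 2.5% hematocrit), 72 h culture at 37 C under 5% CO2. Saponin/Triton lysis with SYBR Green I, overnight RT, then fluorescence read.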

[2] = test system: C2A
Outline: as §1

[3] = test system: CP185
Outline: as §1

[4] = test system: CP191
Outline: as §1

[5] = test system: CP192
Outline: as §1

[6] = test system: CP194
Outline: as §1

[7] = test system: CP201
Outline: as §1

[8] = test system: CP203
Outline: as §1

[9] = test system: CP211
Outline: as §1

[10] = test system: CP215
Outline: as §1

[11] = test system: CP217
Outline: as §1

[12] = test system: CP237
Outline: as §1

[13] = test system: CP238
Outline: as §1

[14] = test system: CP247
Outline: as §1

[15] = test system: CP250
Outline: as §1

[16] = test system: CP252
Outline: as §1

[17] = test system: CP256
Outline: as §1

[18] = test system: CP260
Outline: as §1

[19] = test system: CP262
Outline: as §1

[20] = test system: CP265
Outline: as §1

Measured: Potency

NC(=O)NS(=O)(=O)c1ccc(N)cc1
inactive: all assays above

Cc1c(C)c2c(c(C)c1OC(=O)c1cccnc1)CC[C@@](C)(CCC[C@H](C)CCC[C@H](C)CCCC(C)C)O2
inactive: all assays above

O=C(Cn1ccnc1[N+](=O)[O-])NCc1ccccc1
inactive: all assays above

Cn1c([N+](=O)[O-])cnc1COC(N)=O
inactive: all assays above

CCCCCCCC(=O)OCC(O)CO (stereo not given)
inactive: all assays above

Cc1cc(C)nc(NS(=O)(=O)c2ccc(N)cc2)n1
inactive: all assays above

O=C(O)c1cc(=O)c2ccccc2o1
inactive: all assays above

Cc1ccc(C(C)C)c(O)c1
inactive: all assays above

O=c1[nH]c2cc(C(F)(F)F)c(N3CCOCC3)cc2n(CP(=O)(O)O)c1=O
inactive: all assays above

CNCc1ccccc1
inactive: all assays above

Cc1c(C(=O)NCCO)[n+](=O)c2ccccc2n1[O-]
inactive: all assays above

COc1ccc(C(=O)NCc2ccc(OCCN(C)C)cc2)cc1OC
inactive: all assays above

CC1CC(OC(=O)c2ccccc2O)CC(C)(C)C1 (stereo not given)
inactive: all assays above

Cc1cccc(C)c1NC(=O)CC12CCCN1CCC2
inactive: all assays above

Cc1ccsc1C(=CCCN1CCC[C@@H](C(=O)O)C1)c1sccc1C
inactive: all assays above

Cn1c(=O)c2c(ncn2CCO)n(C)c1=O
inactive: all assays above

CCCCCCCCCCC(CO)CCCCCCCC (stereo not given)
inactive: all assays above

Nc1ccc(S(=O)(=O)c2ccc(N)cc2)cc1
inactive: all assays above

O=C(O)CNC(=O)c1ccccc1I
inactive: all assays above

Cc1c(I)c(=O)n(-c2ccccc2)n1C
inactive: all assays above

c1ccc2[nH]ccc2c1
inactive: all assays above

COC(=O)c1cccnc1
inactive: all assays above

CC(C)(C)C(=O)OCOC(=O)[C@@H]1N2C(=O)[C@@H](NC(=O)[C@H](N)c3ccccc3)[C@H]2SC1(C)C
inactive: all assays above

NS(=O)(=O)c1cc2c(cc1C(F)(F)F)NCNS2(=O)=O
inactive: all assays above

NC(=O)[C@@H]1CSSCCC(=O)N[C@@H](CCCCN=C(N)N)C(=O)NCC(=O)N[C@@H](CC(=O)O)C(=O)N[C@@H](Cc2c[nH]c3ccccc23)C(=O)N2CCC[C@H]2C(=O)N1 ([Mpa][hArg]GDWPC-NH2; disulfide 1-7)
inactive: all assays above

CN(C(=O)c1c(O)c2ccccc2n(C)c1=O)c1ccccc1
inactive: all assays above

O=C(O)Cn1c(C(=O)Nc2nc(-c3ccccc3Cl)cs2)cc2ccccc21
inactive: all assays above

O=C(Cn1ccnc1[N+](=O)[O-])NCCO
inactive: all assays above

Reference: PubChem BioAssay (NCATS)
